Most compounds without a hit are left out; they make up all but 11% or so of the library.
AmpC no deterg = AmpC beta-lactamase inhibition without detergent. Potency, µM (top dose mostly 57.1 µM), most hits filed as inhibitors. 330,000 tested, 0.52% active. P00811. AmpC nitrocefin hydrolysis, absorbance 480 nm, 0.0001% Triton. AID 485341; further: nearly all actives have a fitted effect of over 20% in size
Target sequence (P00811 whole entry, looked up): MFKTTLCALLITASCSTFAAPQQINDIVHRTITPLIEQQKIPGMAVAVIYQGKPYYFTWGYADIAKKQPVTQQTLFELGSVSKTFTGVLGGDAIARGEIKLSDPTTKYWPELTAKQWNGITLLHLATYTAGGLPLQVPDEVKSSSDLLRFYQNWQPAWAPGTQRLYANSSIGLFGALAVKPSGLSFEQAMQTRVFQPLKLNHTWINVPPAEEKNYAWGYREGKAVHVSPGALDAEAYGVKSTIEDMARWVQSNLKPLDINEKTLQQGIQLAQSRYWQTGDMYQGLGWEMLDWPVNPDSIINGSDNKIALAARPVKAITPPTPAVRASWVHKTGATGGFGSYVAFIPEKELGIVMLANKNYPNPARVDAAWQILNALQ
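AmpC (5.3 nM in the dispensed reagent) in 20 mM phosphate pH 7.0 with 0.01% (detergent screen) or 0.0001% Triton X-100 was preincubated with compounds for 15 min at room temperature. Nitrocefin was then added from an 800 uM solution, and hydrolysis was followed at 480 nm.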
AmpC inh detg = AmpC beta-lactamase inhibition with detergent present; AmpC hydrolysis of nitrocefin, absorbance 480 nm, 0.01% Triton; Potency, µM (titrated, usually from 114 µM), hits mostly inhibitors; 370,000 tested, 0.041% active; AID 485294; further: nearly all actives have a fitted effect of over 25% in size
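AmpC (5.3 nM in the dispensed reagent) in 20 mM phosphate pH 7.0 with 0.01% (detergent screen) or 0.0001% Triton X-100 was preincubated with compounds for 15 min at room temperature. Nitrocefin was then added from an 800 uM solution, and hydrolysis was followed at 480 nm.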
AMA1 RON2 block = disrupts binding of P. falciparum AMA1 to RON2. Potency, µM (series often up to 58.2 µM), hits mostly inhibitors. 360,000 tested, 0.2% active. AlphaScreen AMA1-biotinylated RON2 peptide binding; further: nearly all actives have a fitted effect of over 45% in size
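AMA1 (3D7) with his tag at 25 nM final met compounds first, then biotinylated RON2 peptide at 25 nM; detection used donor plus acceptor beads, 10 µg/mL apiece, read by AlphaScreen after 30 min at room temperature.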
Pf growth 48h = inhibits P. falciparum growth in the first generation, 48 h; P. falciparum luciferase growth in erythrocytes, 48 h; 310,000 tested, 5.9% active; Potency, µM (titrated, usually from 28.7 µM), usual class: inhibitors
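First compound was added to culture medium, then infected red cells at 0.1% parasitemia and 2% hematocrit (final). After incubation at 37 C under 5% CO2, luciferase detection reagent was dispensed and light output recorded.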
HCV inh = HCV inhibition | Potency, µM (doses to about 41.8 µM), most hits filed as inhibitors | AID 651820 | 340,000 tested, 3.4% active | Huh7.5.1 HCVcc-Cre infection, luciferase reporter, 44 h
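A cell-based infection assay in which seeded cells (1,000 per well) receive test compound after 4 h, are inoculated with HCVcc-Cre at approximately 0.5 moi, and are incubated 44 h before luminescence detection.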
Pf growth 96h = P. falciparum growth inhibition at 96 hour, primary screen for plastid delayed-death inhibitors; Potency, µM (highest dose often 28.7 µM), usual class: inhibitors; AID 504834; 320,000 tested, 6.9% active; P. falciparum luciferase reporter growth, 96 h
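Readout is luminescence from an integrated firefly luciferase in P. falciparum. Red cells, 2% hematocrit and 0.05% parasitemia final, were cultured with compound through two parasite generations (96 hours) at 37 C, 5% CO2.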
Numbers stand for hits; [ ] = remark or other dose. The call rests on the fitted dose curve; in most records, active means well fitted curve in the direction sought with a large enough effect; inconclusive means small, poorly fitted or top-dose-only effect, or another doubt; inactive means no such curve, though single readings can be large; an effect the other way counts as inactive or inconclusive.

Results for COc1ccc(C(=O)NCC(c2cccnc2)N2CCN(c3ccc(F)cc3)CC2)cc1 (stereo not drawn) ?
AmpC inh detg: inactive

Results for CN(C)C(CNC(=O)c1ccc(NC(=O)CC#N)cc1)c1ccccc1 (stereo not drawn) ?
AmpC no deterg: inactive; AmpC inh detg: inactive; AMA1 RON2 block: inactive; Pf growth 48h: inconclusive; HCV inh: inactive; Pf growth 96h: inconclusive

How did CC/C(=N\NC(=O)c1cccnc1)c1ccc2c(c1)OCCO2 do in these assays?
AmpC no deterg: inactive; AmpC inh detg: inactive; AMA1 RON2 block: inactive; Pf growth 48h: inactive; HCV inh: inconclusive; Pf growth 96h: 0.928µM

Results for Cc1ccc(NC(=O)Cn2c(=O)n(CCC(=O)NCCc3ccccc3)c(=O)c3ccccc32)cc1 ?
AmpC inh detg: inactive

How did Cc1cc2c(=O)n(Cc3ccco3)c(SCC(=O)c3ccc(Cl)s3)nc2s1 do in these assays?
AmpC no deterg: 28µM; AmpC inh detg: inactive; AMA1 RON2 block: inactive; Pf growth 48h: 5.9µM; HCV inh: inconclusive; Pf growth 96h: inactive

How did COc1ccc(C(=O)NC(C)c2nnc(SCc3ccc(Cl)c(Cl)c3)n2C)cc1 (stereo not drawn) do in these assays?
AmpC no deterg: inactive; AmpC inh detg: inactive; AMA1 RON2 block: inactive; Pf growth 48h: inconclusive; HCV inh: inactive; Pf growth 96h: 11.7µM

What do the screens show for `O=C(OCc1c(Cl)cccc1Cl)c1ccncc1`?
AmpC no deterg: inactive; AmpC inh detg: inactive; AMA1 RON2 block: inactive; Pf growth 48h: inconclusive; HCV inh: inactive; Pf growth 96h: 12µM

What do the screens show for `COc1ccc(N=C2S/C(=C\c3ccc(C)o3)C(=O)N2CC(C)C)cc1`?
AmpC no deterg: inactive; AmpC inh detg: inactive; AMA1 RON2 block: inactive; HCV inh: inactive; Pf growth 96h: 3.3µM

What do the screens show for `CCN1C(=O)[C@H]2[C@@H](c3ccc(-c4ccccc4)cc3)N[C@@](CC(C)C)(C(=O)OC)[C@H]2C1=O`?
AmpC no deterg: inactive; AmpC inh detg: inconclusive; AMA1 RON2 block: inactive; Pf growth 48h: 8.3µM; HCV inh: inactive; Pf growth 96h: 9.3µM

Results for N/C(Cc1ccc(Cl)cc1Cl)=N\OC(=O)c1cccs1 ?
AmpC no deterg: 0.316µM; AmpC inh detg: inactive; AMA1 RON2 block: inactive; Pf growth 48h: inactive; HCV inh: inactive; Pf growth 96h: inactive

What do the screens show for `COC(=O)[C@@]1(Cc2ccc(F)cc2)[C@H]2c3cc(C(=O)N(C)C)n(Cc4nc5ccccc5[nH]4)c3C[C@H]2CN1C(=O)c1ccccc1`?
AmpC no deterg: inactive; AmpC inh detg: inactive; AMA1 RON2 block: inactive; Pf growth 48h: 1.47µM; HCV inh: inconclusive; Pf growth 96h: 3.7µM

What do the screens show for `CC1(NC(=O)c2cc(-c3cccs3)nn2-c2ccccc2)CCS(=O)(=O)C1` (stereo not drawn)?
AmpC no deterg: inactive; AmpC inh detg: inactive; AMA1 RON2 block: inactive; Pf growth 48h: inactive; HCV inh: inactive; Pf growth 96h: inactive

Results for O=C(Nc1sc2c(c1C(=O)NC1CCCCC1)CCC2)c1ccco1 ?
AmpC inh detg: inactive; AMA1 RON2 block: inactive; Pf growth 48h: inactive; HCV inh: inconclusive; Pf growth 96h: inactive[5.75 µM]

How did COc1ccc(CNCCC(c2ccc(C)cc2)c2ccco2)cc1 (stereo not drawn) do in these assays?
AmpC inh detg: inactive

What do the screens show for `Cc1ccc(C)c(Cn2c(=O)n(CCCCC(=O)NCc3ccc4c(c3)OCO4)c(=O)c3ccccc32)c1`?
AmpC inh detg: inactive

How did CC(=O)NC(c1cccs1)c1cc([N+](=O)[O-])c2cccnc2c1O (stereo not drawn) do in these assays?
AmpC no deterg: inactive; AmpC inh detg: inactive; AMA1 RON2 block: inactive; Pf growth 48h: inconclusive; HCV inh: 13µM; Pf growth 96h: inconclusive

Results for CCCNC(=O)C1CN(C(=O)c2nn(Cc3ccccc3)c(=O)c3ccccc23)c2ccccc2O1 (stereo not drawn) ?
AmpC no deterg: inactive; AmpC inh detg: inactive; AMA1 RON2 block: inactive; Pf growth 48h: 10µM; HCV inh: inactive; Pf growth 96h: 12µM

What do the screens show for `CCOc1ccc(/C=C/c2nc(C#N)c(NC(C)CC)o2)cc1` (stereo not drawn)?
AmpC inh detg: inactive

Results for O=C(NC1CCCCC1)C(c1ccc(O)cc1)N(CC1CCCO1)C(=O)C1COc2ccccc2O1 (stereo not drawn) ?
AmpC no deterg: inactive; AmpC inh detg: inactive; AMA1 RON2 block: inactive; HCV inh: inactive; Pf growth 96h: 7.38µM

What do the screens show for `Cc1nc(N2CCN(c3ccccn3)CC2)c2c(C)c(C(=O)Nc3ccc(Cl)cc3)sc2n1`?
AmpC no deterg: inactive; AmpC inh detg: inactive; AMA1 RON2 block: inactive; Pf growth 48h: inconclusive; HCV inh: inconclusive; Pf growth 96h: inactive

Results for O=S(=O)(c1ccccc1)c1nnn2c1nc(NCc1ccccc1)c1sccc12 ?
AmpC inh detg: inactive

Results for CC1(C)CC(=O)c2cc(-c3nc(-c4ccc(F)cc4)cs3)c(=O)[nH]c2C1 ?
AmpC inh detg: inactive

How did CC1CCC(NC(=O)Cn2ncc3ccccc32)CC1 (stereo not drawn) do in these assays?
AmpC no deterg: 2.5µM; AmpC inh detg: inconclusive; AMA1 RON2 block: inactive; Pf growth 48h: inactive; HCV inh: inactive; Pf growth 96h: inactive

Results for O=C1c2ccccc2C(Nc2ccccc2)N1c1ccc(Cl)cn1 (stereo not drawn) ?
AmpC no deterg: inactive; AmpC inh detg: inactive; AMA1 RON2 block: inactive; HCV inh: inactive; Pf growth 96h: inconclusive

Results for CCc1ccccc1NC(=O)NC1CC2CCC(C1)N2Cc1cccs1 (stereo not drawn) ?
AmpC no deterg: inactive; AmpC inh detg: inactive; AMA1 RON2 block: inactive; Pf growth 48h: inactive; HCV inh: inactive; Pf growth 96h: inconclusive

How did CCOc1cccc(-c2nnc3n2N=C(c2cc(OC)ccc2OC)CS3)c1 do in these assays?
AmpC no deterg: inactive; AmpC inh detg: inactive; AMA1 RON2 block: inactive; Pf growth 48h: 12µM; HCV inh: 11µM; Pf growth 96h: 12µM

What do the screens show for `Cc1cc(C)c(NC(=O)CN(C2CCCCC2)C2CCCCC2)c(C)c1`?
AmpC no deterg: inactive; AmpC inh detg: inactive; AMA1 RON2 block: inactive; Pf growth 48h: inconclusive; HCV inh: inconclusive

What do the screens show for `O=C(C1=C[C@H](c2ccccc2)C[C@H](OCCCCO)O1)N1CCN(Cc2ccc3c(c2)OCO3)CC1`?
AmpC no deterg: inactive; AmpC inh detg: inactive; AMA1 RON2 block: inactive; Pf growth 48h: inconclusive; HCV inh: inconclusive; Pf growth 96h: inconclusive

What do the screens show for `CCOC(=O)c1ccc(Nc2ccc(-c3ccc(OC)c(OC)c3)nn2)cc1`?
AmpC no deterg: inactive; AmpC inh detg: inactive; AMA1 RON2 block: inactive; Pf growth 48h: 12µM; HCV inh: inconclusive; Pf growth 96h: inactive

Source: PubChem BioAssay
